According to ChEMBL document CHEMBL3988442, “University of Dundee, Small-Polar-MMV Screening Library” (2021):

target: T1, Aspartate--tRNA(Asp/Asn) ligase (Mycobacterium tuberculosis (strain ATCC 25618 / H37Rv)) (UniProt P9WFW3); assay: Assay for Asp RNA synthetase-1 from Mycobacterium tuberculosis; assay type: functional; parameters: scale not given: direction of the effect not stated beside the values; settings: 30 µM; further: in the data most compounds retested in dose-response had high values
T1 sequence (whole entry): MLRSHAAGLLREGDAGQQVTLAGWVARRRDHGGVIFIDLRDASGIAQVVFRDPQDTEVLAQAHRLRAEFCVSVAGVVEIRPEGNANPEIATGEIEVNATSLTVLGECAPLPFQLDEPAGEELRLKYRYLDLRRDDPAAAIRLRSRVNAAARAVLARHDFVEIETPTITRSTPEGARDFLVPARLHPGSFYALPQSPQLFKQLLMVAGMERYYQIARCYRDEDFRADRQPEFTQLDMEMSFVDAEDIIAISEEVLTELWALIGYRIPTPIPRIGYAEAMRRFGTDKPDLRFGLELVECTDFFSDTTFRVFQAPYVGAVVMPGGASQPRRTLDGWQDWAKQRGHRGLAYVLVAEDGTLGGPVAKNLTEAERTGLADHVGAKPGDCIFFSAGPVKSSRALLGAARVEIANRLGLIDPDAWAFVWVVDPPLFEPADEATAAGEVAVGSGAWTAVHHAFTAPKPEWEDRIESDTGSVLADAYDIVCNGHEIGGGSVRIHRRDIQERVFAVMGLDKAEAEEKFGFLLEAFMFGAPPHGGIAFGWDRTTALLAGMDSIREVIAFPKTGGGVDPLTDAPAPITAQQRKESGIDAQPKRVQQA

| SMILES | Percent Effect |
| --- | --- |
| Cc1nn(-c2ccccc2)c(C)c1CNC1CCc2ncnn2C1 (stereo not given) | -2.94% |
| COCC(c1cccc(C(F)(F)F)c1)N(C)C(=O)c1cc(C)n[nH]1 (stereo not given) | 1.86% |
| CC(C)(C)C(=O)N1CCC(c2nc(O)cc(-c3ccccn3)n2)CC1 | 5.88% |
| Cc1cc(NC(=O)NCC(C)O)n(C)n1 (stereo not given) | -2.68% |
| CCN1CCN(c2ncc(-c3cc(C)no3)c(-c3ccoc3C)n2)CC1 | 0.313% |
| NC(=O)CSCC(=O)N1CCc2cc(Cl)cc(Cl)c2C1 | 12.7% |
| CCn1cnnc1C1CCN(C(=O)c2ccc3cc[nH]c3c2)CC1 | -3% |
| CCS(=O)(=O)N(C)C1CCN(C(=O)c2cccc(Cl)c2)CC1 | -0.493% |
| c1nc2c(c(C3CC3)n1)CCN(Cc1ccoc1)CC2 | 2.3% |
| COCC(=O)N1CCC2(CC1)COCCN2CCN(C)C | 3.2% |
| CN(Cc1cccc(F)c1)C1CCN(CCc2ccccn2)CC1 | -3.32% |
| CC(C)(C)C(=O)NCCC(=O)NS(=O)(=O)c1ccc2c(c1)OCCO2 | -10.1% |
| CC(C)(CNC(=O)NCCOc1cccc(F)c1)C(N)=O | -1.21% |
| CC(C)c1nc(C2CCCN(Cc3nnc(C4CC4)o3)C2)no1 (stereo not given) | -2.16% |
| CCc1nnc2n1CCN(Cc1ccc(C(=O)N3CCCC3)cc1)C2 | -3.93% |
| Cn1nnc2c1CCN(Cc1ccccc1)C2COCC1CC1 (stereo not given) | 2.13% |
| CC(=O)N1CCCN(C(=O)c2csc(-c3ccc(C)cc3C)n2)CC1 | -7.84% |
| CC(C)CNC(=O)NC(=O)CNc1ccccc1SCC(C)C#N (stereo not given) | -5.03% |
| CC(=O)Nc1nc(C(=O)Nc2ccc(F)cc2)cs1 | -0.259% |
| COc1ccccc1N1CCC(CNCc2cccc(O)c2)C1 (stereo not given) | 2.22% |

| SMILES | Percent Effect |
| --- | --- |
| CCN(Cc1ccco1)C(=O)NCc1nnc2n1CCC2 | 0.859% |
| CC(NC(=O)NCc1cccnc1N1CCCCC1)c1nccs1 (stereo not given) | -6.16% |
| Cc1cc(C)c(CNC(=O)C2CCCN(c3cnccn3)C2)c(=O)[nH]1 (stereo not given) | -0.345% |
| Cc1ncc2c(n1)CCN(Cc1nc3ccccc3o1)C2 | 6.98% |
| Cc1nc(N2CCOCC2)nc2c1CCN(C(=O)NC1CCCC1)CC2 | 2.29% |
| CN(C)C(=O)c1cccc(NC(=O)N(CCO)Cc2ccsc2)c1 | -4.93% |
| CN(Cc1ccccc1O)C(=O)NC1CCCN(c2ncccn2)C1 (stereo not given) | -4.06% |
| Cc1ncc(C)c(N2CCCC(CO)(Cc3cccc(Cl)c3)C2)n1 (stereo not given) | 2.71% |
| CC(O)CN1CCN(C(=O)c2ccc(Cn3cccc3)cc2)CC1 (stereo not given) | 11% |
| COc1ccc(CNC(=O)NC2CCN(CC(F)F)CC2)cc1C | -0.127% |
| COc1ccc(C(C(=O)O)N2CCCN(C3CCCCC3)CC2)cn1 (stereo not given) | 2.16% |
| COc1ccnc(C(=O)N2CCCC(c3noc(C)n3)C2)c1 (stereo not given) | 0.885% |
| CNC(=O)c1cccc(C2CNCCN2C(C)=O)c1 (stereo not given) | -2.04% |
| Cc1ccc(-c2nc(CNCCn3cccn3)cs2)o1 | -0.233% |
| O=S(=O)(C1CC1)N1CCO[C@H]2[C@H](OCC3CCCC3)CC[C@@H]21 | 0.291% |
| CC(=O)NC1CCCN(C(=O)c2ccc(Br)cc2O)C1 (stereo not given) | 2.34% |
| Cc1cnn(CC2CN(CCc3ccncc3)CCO2)c1 (stereo not given) | 8.62% |
| CC(C)c1nnc2n1CCN(C(=O)c1ccc3cc[nH]c3c1)C2 | -2.98% |
| Cc1cc(NC(=O)CN2CCn3c(nnc3C3CC3)C2)n(C)n1 | -5.68% |
| CCN(CCNC(=O)c1ccccc1OCCOC)C1CC1 | -0.655% |

target: Shiga toxin 2 (Escherichia coli O157:H7) (UniProt P09385+P09386); assay: E. coli 0.157:H7 Shiga Toxin SOP - stx2 screening assay; assay type: functional; parameters: scale not given: direction of the effect not stated beside the values; settings: 30 µM

| SMILES | Percent Effect |
| --- | --- |
| Cc1nn(-c2ccccc2)c(C)c1CNC1CCc2ncnn2C1 (stereo not given) | 4.77% |
| COCC(c1cccc(C(F)(F)F)c1)N(C)C(=O)c1cc(C)n[nH]1 (stereo not given) | 24.9% |
| CC(C)(C)C(=O)N1CCC(c2nc(O)cc(-c3ccccn3)n2)CC1 | -6.29% |
| Cc1cc(NC(=O)NCC(C)O)n(C)n1 (stereo not given) | -5.14% |
| CCN1CCN(c2ncc(-c3cc(C)no3)c(-c3ccoc3C)n2)CC1 | -6.58% |
| NC(=O)CSCC(=O)N1CCc2cc(Cl)cc(Cl)c2C1 | -44.7% |
| CCn1cnnc1C1CCN(C(=O)c2ccc3cc[nH]c3c2)CC1 | -9.96% |
| CCS(=O)(=O)N(C)C1CCN(C(=O)c2cccc(Cl)c2)CC1 | 14.8% |
| c1nc2c(c(C3CC3)n1)CCN(Cc1ccoc1)CC2 | -14.5% |
| COCC(=O)N1CCC2(CC1)COCCN2CCN(C)C | -1.86% |
| CN(Cc1cccc(F)c1)C1CCN(CCc2ccccn2)CC1 | -8.85% |
| CC(C)(C)C(=O)NCCC(=O)NS(=O)(=O)c1ccc2c(c1)OCCO2 | 0.645% |
| CC(C)(CNC(=O)NCCOc1cccc(F)c1)C(N)=O | 28.8% |
| CC(C)c1nc(C2CCCN(Cc3nnc(C4CC4)o3)C2)no1 (stereo not given) | -7.91% |
| CCc1nnc2n1CCN(Cc1ccc(C(=O)N3CCCC3)cc1)C2 | -0.0173% |
| Cn1nnc2c1CCN(Cc1ccccc1)C2COCC1CC1 (stereo not given) | -19.5% |
| CC(=O)N1CCCN(C(=O)c2csc(-c3ccc(C)cc3C)n2)CC1 | -0.511% |
| CC(C)CNC(=O)NC(=O)CNc1ccccc1SCC(C)C#N (stereo not given) | 4.99% |
| CC(=O)Nc1nc(C(=O)Nc2ccc(F)cc2)cs1 | -5.87% |
| COc1ccccc1N1CCC(CNCc2cccc(O)c2)C1 (stereo not given) | -10.3% |

| SMILES | Percent Effect |
| --- | --- |
| CCN(Cc1ccco1)C(=O)NCc1nnc2n1CCC2 | -4.02% |
| CC(NC(=O)NCc1cccnc1N1CCCCC1)c1nccs1 (stereo not given) | -7.44% |
| Cc1cc(C)c(CNC(=O)C2CCCN(c3cnccn3)C2)c(=O)[nH]1 (stereo not given) | 30.7% |
| Cc1ncc2c(n1)CCN(Cc1nc3ccccc3o1)C2 | -21.4% |
| Cc1nc(N2CCOCC2)nc2c1CCN(C(=O)NC1CCCC1)CC2 | -52.5% |
| CN(C)C(=O)c1cccc(NC(=O)N(CCO)Cc2ccsc2)c1 | -18.5% |
| CN(Cc1ccccc1O)C(=O)NC1CCCN(c2ncccn2)C1 (stereo not given) | 34% |
| Cc1ncc(C)c(N2CCCC(CO)(Cc3cccc(Cl)c3)C2)n1 (stereo not given) | -21.4% |
| CC(O)CN1CCN(C(=O)c2ccc(Cn3cccc3)cc2)CC1 (stereo not given) | 19.4% |
| COc1ccc(CNC(=O)NC2CCN(CC(F)F)CC2)cc1C | -3.6% |
| COc1ccc(C(C(=O)O)N2CCCN(C3CCCCC3)CC2)cn1 (stereo not given) | 0.0125% |
| COc1ccnc(C(=O)N2CCCC(c3noc(C)n3)C2)c1 (stereo not given) | 1.38% |
| CNC(=O)c1cccc(C2CNCCN2C(C)=O)c1 (stereo not given) | -2.23% |
| Cc1ccc(-c2nc(CNCCn3cccn3)cs2)o1 | 13% |
| O=S(=O)(C1CC1)N1CCO[C@H]2[C@H](OCC3CCCC3)CC[C@@H]21 | 8.36% |
| CC(=O)NC1CCCN(C(=O)c2ccc(Br)cc2O)C1 (stereo not given) | 19.3% |
| Cc1cnn(CC2CN(CCc3ccncc3)CCO2)c1 (stereo not given) | -2.69% |
| CC(C)c1nnc2n1CCN(C(=O)c1ccc3cc[nH]c3c1)C2 | 3.97% |
| Cc1cc(NC(=O)CN2CCn3c(nnc3C3CC3)C2)n(C)n1 | 19.6% |
| CCN(CCNC(=O)c1ccccc1OCCOC)C1CC1 | -72% |
